# The list is not random: actives were taken first. Their share in the collection is about 1.2%.
# GSH bead fluor – compound fluoresces at 488/530 nm on GSH beads; GSH beads flow cytometry, compound fluorescence 488/530 nm; stronger effect = higher value; fluorescence (KMESF) at 10 µM; actives 0.25% (n = 190,000); in the data active means fluorescence above about 89;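 further: glutathione beads carrying GST-tagged Bcl family fusion proteins plus one bare bead set; values are compound well signal with DMSO vehicle wells as background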
# Avidin bead fluor – compound fluoresces at 488/530 nm on avidin beads; actives 0.38% (n = 220,000); fluorescence (KMESF) at 10 µM; compound fluorescence 488/530 nm, flow cytometry; stronger effect = higher value; in the data active means fluorescence above about 47
# RGS4-Gao reg – modulates binding of RGS4 to human Galphao | Multiplexed bead flow cytometry; actives lie on both sides | binding response (% of control), % at 10 µM | actives 0.33% (n = 220,000); in the data active means binding response below about 49% or above about 150%; inactive means in between;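 further: fluorescent Galphao activated with aluminum fluoride binding bead-coupled RGS4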
# Target sequence (P09471 whole entry, looked up): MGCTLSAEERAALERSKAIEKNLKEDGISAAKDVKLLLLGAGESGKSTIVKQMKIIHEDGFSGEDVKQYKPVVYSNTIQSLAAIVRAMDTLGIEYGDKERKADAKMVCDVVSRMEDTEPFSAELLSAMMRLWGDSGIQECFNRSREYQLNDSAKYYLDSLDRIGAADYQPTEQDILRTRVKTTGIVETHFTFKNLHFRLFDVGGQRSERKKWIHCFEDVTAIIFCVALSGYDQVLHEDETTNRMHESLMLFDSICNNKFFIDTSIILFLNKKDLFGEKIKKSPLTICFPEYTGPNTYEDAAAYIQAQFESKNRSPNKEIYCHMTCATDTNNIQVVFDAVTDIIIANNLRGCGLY
# RGS16-Gao – regulators of human RGS16-Galphao interaction | actives 0.38% (n = 220,000) | bead-based flow cytometry RGS16-Galphao binding, fluorescence; actives lie on both sides | binding response (% of control), % at 10 µM | O15492+P09471 | AID 1441;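 further: Galphao activated by GDP with aluminum fluoride before binding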
# Target sequence (O15492 whole entry, looked up): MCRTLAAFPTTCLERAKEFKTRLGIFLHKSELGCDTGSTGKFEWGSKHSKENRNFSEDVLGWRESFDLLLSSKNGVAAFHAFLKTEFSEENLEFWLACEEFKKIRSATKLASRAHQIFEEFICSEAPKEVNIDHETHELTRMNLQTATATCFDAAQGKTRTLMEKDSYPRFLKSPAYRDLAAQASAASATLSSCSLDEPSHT
# Target sequence (P09471 whole entry, looked up): as the sequence (P09471 whole entry, looked up) above
# RGS8-Gao reg – modulates binding of RGS8 to human Galphao | P09471 | actives 0.34% (n = 220,000) | multiplexed bead flow cytometry; actives lie on both sides | response (percent of control binding), % at 10 µM; in the data active means response below about 60% or above about 140%; inactive means in between;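 further: Galphao activated as the GDP aluminium fluoride complex binding bead-coupled RGS8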
# RGS7-Gao reg – modulates binding of RGS7 to human Galphao | AID 1439 | P09471 | binding response (% of control), % at 10 µM | Multiplexed bead flow cytometry; actives lie on both sides | actives 0.35% (n = 220,000); in the data active means binding response below about 49% or above about 150%; inconclusive means no clear call, values can overlap the other calls; inactive means in between;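 further: fluorescent Galphao held in activated GDP-AlF4 state binding bead-coupled RGS7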
# RGS4-Gao HTS – modulates binding between human RGS4 and Galphao; shares compounds with RGS16-Gao; RGS4–Galpha-o binding response, % at 10 µM; actives 99% (n = 1,600); AID 1504; multiplexed bead flow cytometry, RGS–Galpha-o binding;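 further: fluorescently labeled Galpha-o bound to GDP with aluminium fluoride binding biotinylated RGS beads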
# Biotin-avidin – interferes with biotinylated probe binding to avidin beads; shares compounds with RGS16-Gao; streptavidin beads, fluorescein-biotin binding, flow cytometry; inhibition, % at 10 µM; 1,700 tested, under 10 active; AID 1783;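 active means inhibition above 50%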;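 further: median green fluorescence of gated singlet beads compared with DMSO control wells; 0% = DMSO wells and 100% = complete loss of bead fluorescence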
# RGS8-Gao confirm – confirmation of regulators of human RGS8-Galphao interaction; bead-based flow cytometry RGS8-Galphao binding, fluorescence; actives lie on both sides; AID 1836; actives 3% (n = 1,700); binding response (% of control), % at 10 µM; shares compounds with RGS16-Gao; in the data active means binding response below about 72% or above about 130%; inactive means in between;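 further: Galphao activated as GDP AlF4 complex before binding bead RGS8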
# RGS7-Gao single – confirmation of regulators of human RGS7-Galphao interaction; bead-based flow cytometry RGS7-Galphao binding; actives lie on both sides; AID 1837; actives 7.8% (n = 1,700); response (percent of control binding), % at 10 µM; shares compounds with RGS16-Gao; in the data active means response below about 75% or above about 130%; inactive means in between;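 further: fluorescent Galphao activated with GDP and aluminum fluoride binding bead-coupled RGS7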
# RGS16-Gao single – confirmation of regulators of human RGS16-Galphao interaction; bead-based flow cytometry, RGS16-Galphao binding; actives lie on both sides; AID 1838; actives 4% (n = 1,700); shares compounds with RGS16-Gao; response (% of control binding), % at 10 µM; in the data active means response below about 74% or above about 130%; inactive means in between;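 further: Galphao activated as the GDP aluminium fluoride complex binding bead-coupled RGS16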
# RGS4-Gao single – RGS4-Galphao interaction regulation, single point confirmation; RGS4-Galphao binding, multiplexed bead flow cytometry; actives lie on both sides; shares compounds with RGS16-Gao; actives 4% (n = 1,700); binding response (% of control), % at 10 µM; in the data active means binding response below about 74% or above about 130%; inactive means in between
# RGS19-Gao conf – RGS19-Galphao interaction regulation, single point confirmation; shares compounds with RGS16-Gao; bead-based flow cytometry RGS19-Galphao binding; actives lie on both sides; response (percent of control binding), % at 10 µM; actives 5% (n = 1,700); AID 1841; in the data active means response below about 50% or above about 160%; inactive means in between;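 further: 100% = no compound control and 0% = blank background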
# Numbers without * were called inactive; ? = inconclusive; / = not tested or not shown; [ ] = remark or other dose. Unless noted, how the calls were made is not given here.
SMILES,GSH bead fluor,Avidin bead fluor,RGS4-Gao reg,RGS16-Gao,RGS8-Gao reg,RGS7-Gao reg,RGS4-Gao HTS,Biotin-avidin,RGS8-Gao confirm,RGS7-Gao single,RGS16-Gao single,RGS4-Gao single,RGS19-Gao conf
CC(C)(C)NC(=O)COC(=O)CCC(=O)c1ccc(Cl)cc1,23,5,25*,15*,21*,22*,/,0,100,106,102,104,100
COC(=O)Nc1csc2c1NC(=O)CCCC2,/,-1,-9.2*,-4.2*,18*,?,/,-1,95,84,91,93,99
COCCCn1c(=N)c(C(=O)NCC2CCCO2)cc2c(=O)n3ccccc3nc21 (configuration not stated),15,18,97,99,99,98,/,/,/,/,/,/,/
CC(=O)c1cc(CN2CCN(C3CCCCC3)C(CCO)C2)cs1 (configuration not stated),15,12,97,101,97,100,/,/,/,/,/,/,/
CCOC(=O)c1sc(N=NC2=C(O)CC(C)(C)CC2=O)c(C(=O)OCC)c1C,14,11,103,99,99,?,/,/,/,/,/,/,/
Cc1cc(F)ccc1NCc1cc2c(cc1[N+](=O)[O-])OCO2,63,2,84,-41*,89,88,84*,1,88,85,87,88,95
NC(=O)N/N=C/c1c(Sc2nnnn2-c2ccccc2)nc2ccccn2c1=O,/,7,101,101,99,?,/,/,/,/,/,/,/
CC1CCN(C(=O)c2ccc(NS(C)(=O)=O)cc2)CC1,48,/,/,/,/,/,/,1,101,104,101,102,88
CCN1CCN(C(=S)c2ccc(OCC(=O)N3CCOCC3)cc2)CC1,20,-2,8.1*,5.2*,17*,8.8*,/,0,108,100,110,102,132
CCOC(=O)c1c(C)[nH]c(C(=O)COC(=O)C2CC(=O)N(Cc3ccccc3)C2)c1C (configuration not stated),239*,97*,166*[activator],511,163*[activator],218*[activator],/,0,99,95,92,95,93
CCOC(=O)c1sc(NC(=O)COC(=O)C(CCSC)NC(C)=O)nc1C (configuration not stated),13,6,86,9.0*,78,85,86*,2,102,104,103,105,117
Cc1cc(N2CCN(c3ccccc3)CC2)n2nnnc2n1,13,41,111,111,102,105,/,/,/,/,/,/,/
O=C(NCCN1CCN(c2cccc(Cl)c2)CC1)C1CCCN(S(=O)(=O)c2cnc[nH]2)C1 (configuration not stated),15,5,116,203,142*[activator],114,116*,/,/,/,/,/,/
COC(=O)c1ccc2c(=O)[nH]c(CSc3nnc(C(F)(F)F)n3C)nc2c1,4,6,90,16*,81,90,90*,3,103,100,106,104,100
O=C(/C=C/NNC(=O)c1ccccc1)c1ccc([N+](=O)[O-])cc1,13,12,100,103,103,98,/,/,/,/,/,/,/
COC1=C/C(=C/c2c(N)n3cc(C)sc3nc2=O)C=CC1=O,8,24,136,131,104,134,/,/,/,/,/,/,/
O=C(c1cnccn1)N(Cc1ccco1)C1(C(=O)NC2CCCCC2)CCCCC1,8,8,79,-54*,80,89,79*,2,102,106,102,105,106
COc1cc2c(cc1OC)C1(C)N(CC2)C(C(C)=O)=NN1c1ccc(Cl)cc1 (configuration not stated),/,6,122,113,104,?,/,/,/,/,/,/,/
COc1cccc(Oc2cn[nH]c2-c2ccc(OC)cc2O)c1,28,187*,133,107,93,281*[activator],133*,/,/,/,/,/,/
COc1cc(C(=O)NCC(c2cccnc2)N2CCN(c3ccc(F)cc3)CC2)cc(OC)c1OC (configuration not stated),12,12,105,104,103,100,/,/,/,/,/,/,/
COc1ccc(C)cc1-n1nnnc1SCC1CCCO1 (configuration not stated),24,2,26*,17*,16*,21*,/,-2,108,108,108,106,118
CC1CCCCN1C(=O)Cn1cc(/C=C2/C(=O)Nc3ccccc32)c2ccccc21 (configuration not stated),20,3,50*,41,55*,44*,/,0,103,104,104,104,98
CSc1ncccc1C(=O)Nc1nc2c(C)cccc2s1,4,13,101,109,104,102,/,/,/,/,/,/,/
COc1ccc(S(=O)(=O)NCC2CCCN(C(=O)CC3CCCC3)C2)cc1 (configuration not stated),18,11,106,120,112,105,/,/,/,/,/,/,/
C=CCNC(=O)CC(=O)N/N=C/c1cccc(C)c1,12,10,100,106,102,103,/,/,/,/,/,/,/
SMILES,GSH bead fluor,Avidin bead fluor,RGS4-Gao reg,RGS16-Gao,RGS8-Gao reg,RGS7-Gao reg,RGS4-Gao HTS,Biotin-avidin,RGS8-Gao confirm,RGS7-Gao single,RGS16-Gao single,RGS4-Gao single,RGS19-Gao conf
Cc1cccc2sc(NC(=O)C3CCCO3)nc12 (configuration not stated),25,33,101,105,102,99,/,/,/,/,/,/,/
O=C(N/N=C/c1ccc(N2CCOCC2)o1)c1cccc([N+](=O)[O-])c1,10,2,87,18*,63,87,87*,0,97,92,97,96,69
CC1=C(C)CC(C(=O)Nc2cccc(Cl)c2)C(C(=O)O)C1 (configuration not stated),46,15,103,104,101,99,/,/,/,/,/,/,/
O=C(COc1ccc(-n2ccnc2)cc1)Nc1cccc(Cl)c1,25,9,93,94,95,?,/,/,/,/,/,/,/
O=C(c1ccccc1)c1c2c(cc3sc4ccccc4[n+]13)-c1cccc3cccc-2c13,2,5,141,93,115,199*[activator],141*,0,104,116,106,123,96
COCCCNC(=O)CN1C(=O)/C(=C/c2ccccc2)Sc2ccccc21,/,/,99,103,102,?,/,/,/,/,/,/,/
COc1ccc(CNC(=O)C/C(C)=N/NC(=O)COc2ccc(C)cc2Br)cc1,15,9,95,95,94,88,/,/,/,/,/,/,/

# From PubChem BioAssay
